HT1080 IDH1KD tx = HT-1080 IDH1 knockdown cell toxicity (counter line) | HT-1080 IDH1 knockdown viability, ATP luminescence, 48 h | AID 686971 | 2% of 360,000 active | Potency, µM (titrated, usually from 46.1 µM), for inactives: top-dose activity, negative = toxicity, hits mostly cytotoxic;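 further: potency means the concentration at half of the fitted maximal effect; 0% = DMSO wells and -100% = cell-free medium wells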
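Cytotoxicity counter-line: IDH1KD HT-1080, 48 h, CellTiter-Glo. Curves classed by r2, magnitude and activity.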
HT1080-NT tox = kills 2HG-producing HT-1080-NT fibrosarcoma cells; HT-1080-NT fibrosarcoma viability, CellTiter-Glo ATP luminescence, 48 h; Potency, µM (top dose mostly 46.1 µM), for inactives: at the top dose activity, negative = less viability, hits mostly cytotoxic; 1.6% of 360,000 active; AID 686970;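 further: NT is the 2HG producing partner of a matched IDH1 knockdown line; potency means the concentration at half of the fitted maximal effect; 0% = DMSO-treated cells and -100% = media-only wells without cells; nearly all actives have a fitted effect of over 55% in size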
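Viability of the 2HG-overproducing fibrosarcoma line after 48 hours of compound exposure at 37 degrees C was determined by luminescence with CellTiter-Glo, and concentration-effect curves were then fitted and categorized.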
TDP1 cell noCPT = qHTS for Inhibitors of human tyrosyl-DNA phosphodiesterase 1 (TDP1): qHTS in cells in absence of CPT | Potency, µM (highest dose often 46.2 µM), for the others: top-dose activity change, negative = growth inhibition, hits mostly inhibitors | 15% of 420,000 active | DT40 Tdp1-/- hTDP1 cells, no CPT, ATP luminescence, 48 h; further: potency means the concentration at half of the fitted maximal effect; nearly all actives have a fitted effect of over 55% in size
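Cells were dispensed at 400 per well, compounds added by pin tool, plates incubated ≥48 hr at 37 °C, then CellTiter-Glo added for 30 min at room temperature before luminescence reading. Line: DT40 Tdp1-/- complemented with hTDP1; camptothecin omitted.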
IL1B secr inh = blocks inflammasome-driven IL-1 beta release. 4.7% of 360,000 active. activity change, % at 57.5 µM. AID 743279. THP-1 LPS/ATP IL-1B secretion, AlphaLISA, 16 h; hits give low values; in the data active means activity change below about -50%; inconclusive means mostly about -30% to -49%
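Secreted IL-1B measured by AlphaLISA bead assay after 16 h compound exposure of THP-1 cells; compounds (final up to 57.5 uM) added 1 h before LPS (250 ng/mL) and ATP (1.25 mM) stimulation; lower signal means less secretion.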
DT40 TDP1 CPT = DT40-hTDP1 cell growth loss with CPT. 12% of 420,000 active. chicken DT40 Tdp1-/-;hTDP1 cells + 20 nM CPT, ATP luminescence, 48 h. Potency, µM (top dose mostly 46.2 µM), inactives show at the highest dose activity change, negative = growth inhibition, usual class: inhibitors; further: potency means the concentration at half of the fitted maximal effect; nearly all actives have a fitted effect of over 55% in size
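Chicken DT40 Tdp1-/- cells complemented with human TDP1, 400 cells/well, exposed to compounds plus 20 nM camptothecin for at least 48 h at 37 C; viability read as ATP content by CellTiter-Glo luminescence.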
Numbers without * were called inactive; i = inactive; ? = inconclusive; / = no result shown. In the library only some 19% were active in any assay of this set; here they are far more common. Unless noted, the call rests on the fitted dose curve; in most records, active means well fitted curve in the direction sought with a large enough effect; inconclusive means small, poorly fitted or top-dose-only effect, or another doubt; inactive means no such curve, though single readings can be large; an effect the other way counts as inactive or inconclusive. Unless noted, on the % scale 0 is the no-effect control and ±100 the full control effect.

SMILES | HT1080 IDH1KD tx | HT1080-NT tox | TDP1 cell noCPT | IL1B secr inh | DT40 TDP1 CPT
CCOC(=O)N1CCN(C(=O)CSc2ccccc2)CC1 | 3% | 3% | -9% | 9 | -18%
CCN1C(=O)c2ccccc2S(=O)c2ccc(C(=O)N3CCCC3)cc21 (configuration not stated) | -7% | 12% | ? | -11 | -10%
O=C(O)c1cccc(NS(=O)(=O)c2cccc(C(=O)Nc3ccccc3[N+](=O)[O-])c2)c1 | 2% | 0% | -13% | 2 | -11%
CCOC(=O)C1=CCN(S(=O)(=O)c2ccc(F)cc2)C1c1cccc(Cl)c1 (configuration not stated) | -15% | -10% | ? | 15 | -20%
CC1C(=O)N(Cc2cn(CCC3OCCO3)nn2)CCS(=O)(=O)N1Cc1ccc(-c2ccc(Cl)c(Cl)c2)cc1 (configuration not stated) | ? | ? | 6.5µM* | -19 | 15µM*
C=CC[C@@H](CC(=O)NCCO)C(=O)N[C@@H](C)COC(=O)[C@@H](CC=C)Cc1ccc(F)cc1 | 5% | 0% | -2% | 42 | 3%
CCOc1ccccc1CNC(=O)CN1C(=O)c2cccnc2Oc2ccc(Cl)cc21 | / | / | 16µM* | / | ?
CC(C)C(C)(C#N)NC(=O)CSc1ncnc2sc(-c3ccccc3)cc12 (configuration not stated) | -5% | 13µM* | ? | -9 | ?
Cc1nc2ccccc2c(=O)n1NC(=O)C1CCC(C(C)(C)C)CC1 (configuration not stated) | 2% | 14% | ? | 35 | ?
O=C1CC(=O)Nc2cc(S(=O)(=O)Nc3ccc(F)cc3Cl)ccc2N1 | 0% | -1% | -4% | 3 | -4%
CCOc1ccc(NC(=O)c2c(NC(=O)c3ccco3)sc3c2CCC(C(C)(C)C)C3)cc1 (configuration not stated) | / | / | 2% | / | -7%
COC(=O)Nc1sc2c(c1C(N)=O)CCC(C)C2 (configuration not stated) | 15% | 17% | -3% | -2 | -4%
COc1ccc2c(CN3CCN(c4ccccc4OC)CC3)cc(=O)oc2c1 | -5% | 1% | 15µM* | -8 | ?
CC(=O)c1c(C)nc2ccccn12 | 2% | 15% | 8% | -5 | -13%
CCOc1cc(N2CCOCC2)c(OCC)cc1NC(=O)c1cc(C)cc(C)c1 | 9% | 2% | 12µM* | -7 | 13µM*
C/C=C(\C)CN1CCCC(N(C)CCc2ccc(OC)c(OC)c2)C1 (configuration not stated) | 6% | 1% | 9% | -6 | 4%
Cc1ccc(NC(=O)COc2cccc(-n3cnnn3)c2)cc1S(=O)(=O)N1CCOCC1 | -4% | -2% | 23µM* | 18 | ?
Cc1cnc(/C=C/c2ccc(N(C)C)cc2)cn1 | / | / | 2.8µM* | / | 3.2µM*
COc1cc(C2c3c(-c4ccccc4)n[nH]c3C(=O)N2c2ccccc2)ccc1O (configuration not stated) | -13% | -11% | ? | -23 | ?
CC(=O)c1cn(CC(=O)Nc2ccccc2)c2ccccc12 | -14% | -29% | 13µM* | 21 | 15µM*
COc1cccc(Oc2cn[nH]c2-c2ccc(O)cc2O)c1 | ? | ? | ? | 15 | 9.2µM*
Cc1ccc(C(=O)NCCc2nnc3ccc(NCc4ccc5c(c4)OCO5)nn23)cc1 | 3% | -3% | ? | i | ?
CC(C)(C)c1ccc(OCCC(=O)Nc2cccc(S(=O)(=O)N3CCCC3)c2)cc1 | -9% | -9% | ? | 2 | ?
C#Cc1ccc([C@@H]2C=C(C(=O)Nc3ccccc3)O[C@H](OCC)[C@H]2CCCO)cc1 | -11% | -3% | 13µM* | ? | 16µM*
COCCNC(=O)c1csc(Nc2cccc3ccccc23)n1 | 3% | ? | -29% | 16 | -12%
SMILES | HT1080 IDH1KD tx | HT1080-NT tox | TDP1 cell noCPT | IL1B secr inh | DT40 TDP1 CPT
CNC(=S)NNC(=O)c1cccc(N(C)C)c1 | 16% | 3% | -21% | -11 | -4%
COC(=O)c1ccc(NC(=O)Nc2ccc(F)cc2F)cc1 | -2% | 3% | 6.5µM* | -53* | 8.2µM*
COc1cccc(NC(=S)N2CCC(C(=O)c3ccc(F)cc3)CC2)c1 | 0% | -2% | ? | ? | ?
CC1CCN(CCCNC(=O)c2cc3c(s2)-c2ccccc2OC3)CC1 | ? | 23µM* | ? | -27 | ?
CC(NCc1cccs1)C(=O)NC1CCCCC1 (configuration not stated) | 12% | 2% | -1% | -62* | -30%
O=c1nc(/C=C/c2ccccc2C(F)(F)F)cc(C(F)(F)F)[nH]1 | -1% | 1% | -16% | -14 | -11%
Cc1cccc(CCNC(=O)c2cc3c(=O)[nH]c4ccc(C)cc4c3s2)c1 | / | / | -26% | / | 0%
Cc1ccc(-n2ncc(C(=O)NCCN3CCC(Cc4ccccc4)CC3)c2C2CCN(C(=O)OC(C)(C)C)CC2)cc1 | / | / | 2.9µM* | / | 4.6µM*
O=c1oc2ccccc2c2c1ccc1ccccc12 | 5% | 3% | ? | 33 | ?
CCOC(=O)C1CCN(S(=O)(=O)c2ccc(NC(=O)OC)cc2)CC1 | -13% | -13% | -11% | 13 | -7%
O=C(Oc1c(CN2CCOCC2)cc(Cl)c2cccnc12)c1ccccc1Br | ? | ? | 4.6µM* | 105 | 4.6µM*
COCC(=O)Nc1cc(C(=O)N2CCCC(C(C)=O)C2)cc2nc(-c3ccccc3)n(C)c12 (configuration not stated) | / | / | 1% | / | 5%
Cc1ccc(-c2cc(C(F)F)n3ncc(C(=O)NN4CCCCC4)c3n2)cc1 | 3% | 23% | 23µM* | 3 | 21µM*
Cc1cc(C(=O)OCC(=O)N2CCN(C(=O)c3ccco3)CC2)c(C)n1-c1ccc(F)cc1 | 16% | 4% | ? | -22 | -16%
COc1cc(-c2nnc(SCCOc3ccccc3)o2)cc(OC)c1OC | / | / | 16µM* | / | ?
NC(=O)[C@@H]1C[C@]2(NC(=O)NC2=O)c2cc(F)ccc2O1 | / | / | -9% | / | 15%
COc1ccc(S(=O)(=O)N2CCCCCC2)cc1C(=O)NCCOc1ccc(C)cc1 | 1% | -8% | ? | 0 | ?
CCOC(=O)c1c(NC(=O)CN2CCN(S(=O)(=O)c3cc(Cl)ccc3Cl)CC2)sc(C(=O)N(C)C)c1C | ? | -20% | ? | -21 | 16µM*
O=C1CN(C(=O)Nc2ccccc2Cl)C(c2ccccc2)c2c(sc3c2CCCC3)N1 (configuration not stated) | / | / | ? | / | 23µM*
CCOC(=O)c1ccc(NC(=O)CN(Cc2ccc(C)cc2)S(=O)(=O)c2ccc(C)cc2)cc1 | / | / | 13µM* | / | 13µM*
C[C@H](CO)N1C[C@H](C)[C@H](CN(C)C(=O)c2ccc3ccn(C)c3c2)OCc2cnnn2CCCC1=O | 16% | 3% | -24% | -7 | -4%
CCS(=O)(=O)Nc1cccc(C2=NN(C(C)=O)C(c3cccs3)C2)c1 (configuration not stated) | -1% | -12% | -25% | -9 | 6%
COC(=O)C1=C(C)NC(C)=C(C(=O)OCCCN2CCC(c3ccccc3)(c3ccccc3)CC2)C1c1cccc([N+](=O)[O-])c1 (configuration not stated) | / | / | 11µM* | / | 18µM*

Assay outcomes from PubChem BioAssay.
